# Laboratory results: doi:10.1101/2024.03.05.583629
# Molecular target: pT7_6His-AlfaTag-HOXD13 (human, UniProt P35453 263-343)
# Assay: PADIT-seq
# Details: dsDNA, one strand shown
# Chain of pT7_6His-AlfaTag-HOXD13 (P35453 263-343): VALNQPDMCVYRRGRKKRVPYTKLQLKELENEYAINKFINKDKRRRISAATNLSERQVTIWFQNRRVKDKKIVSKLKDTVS
row,Sequence,binding signal [log2FC]
1,CTCGAGGATATCAAGATCTGGCCTCGGCCTTTTAACAGGAACCTCTAGCTAGCCGACTCACTATAGGGATAATCGCCCTGAGCAAAGACC,1.89 ± 0.0877
2,CTCGAGGATATCAAGATCTGGCCTCGGCTCTTTAAAAGGAACCTCTAGCTAGCCGACTCACTATAGGGATAATCGCCCTGAGCAAAGACC,2.42 ± 0.0868
3,CTCGAGGATATCAAGATCTGGCCTCGGCCTTTTAAGTGGAACCTCTAGCTAGCCGACTCACTATAGGGATAATCGCCCTGAGCAAAGACC,1.38 ± 0.0835
4,CTCGAGGATATCAAGATCTGGCCTCGGCCGCCCATCAGGAACCTCTAGCTAGCCGACTCACTATAGGGATAATCGCCCTGAGCAAAGACC,-1.02 ± 0.114
5,CTCGAGGATATCAAGATCTGGCCTCGGCGTTTTATTTGGAACCTCTAGCTAGCCGACTCACTATAGGGATAATCGCCCTGAGCAAAGACC,2.98 ± 0.0869
6,CTCGAGGATATCAAGATCTGGCCTCGGCTGAATAAAAGGAACCTCTAGCTAGCCGACTCACTATAGGGATAATCGCCCTGAGCAAAGACC,0.859 ± 0.0895
7,CTCGAGGATATCAAGATCTGGCCTCGGCTCGATAAAAGGAACCTCTAGCTAGCCGACTCACTATAGGGATAATCGCCCTGAGCAAAGACC,1.03 ± 0.106
8,CTCGAGGATATCAAGATCTGGCCTCGGCCAATGGGCGGGAACCTCTAGCTAGCCGACTCACTATAGGGATAATCGCCCTGAGCAAAGACC,-0.903 ± 0.11
9,CTCGAGGATATCAAGATCTGGCCTCGGCCTTTTACACGGAACCTCTAGCTAGCCGACTCACTATAGGGATAATCGCCCTGAGCAAAGACC,1.93 ± 0.075
10,CTCGAGGATATCAAGATCTGGCCTCGGCCGCCCAAATGGAACCTCTAGCTAGCCGACTCACTATAGGGATAATCGCCCTGAGCAAAGACC,-0.854 ± 0.128
11,CTCGAGGATATCAAGATCTGGCCTCGGCCTTTTACATGGAACCTCTAGCTAGCCGACTCACTATAGGGATAATCGCCCTGAGCAAAGACC,1.85 ± 0.0771
12,CTCGAGGATATCAAGATCTGGCCTCGGCGGTCTAAAAGGAACCTCTAGCTAGCCGACTCACTATAGGGATAATCGCCCTGAGCAAAGACC,-0.664 ± 0.0879
13,CTCGAGGATATCAAGATCTGGCCTCGGCCAGCTAAAAGGAACCTCTAGCTAGCCGACTCACTATAGGGATAATCGCCCTGAGCAAAGACC,-0.419 ± 0.146
